In PubChem BioAssay (NCATS):
Where “and” joins values, the source holds several entries; their conditions need not be identical. Equal entries are not always repeated. Records with an inconclusive call do not appear. Calls of active or inactive are those of the source. Calls follow the shape of the dose curve; as a rule, active = well fitted activation curve with a large enough effect; inconclusive = small, poorly fitted or top-dose-only effect; inactive = no such curve, though single readings can be large or run the other way.

Target: Cellular tumor antigen p53 (Homo sapiens) (UniProt P04637)
Sequence (P04637 whole entry, looked up): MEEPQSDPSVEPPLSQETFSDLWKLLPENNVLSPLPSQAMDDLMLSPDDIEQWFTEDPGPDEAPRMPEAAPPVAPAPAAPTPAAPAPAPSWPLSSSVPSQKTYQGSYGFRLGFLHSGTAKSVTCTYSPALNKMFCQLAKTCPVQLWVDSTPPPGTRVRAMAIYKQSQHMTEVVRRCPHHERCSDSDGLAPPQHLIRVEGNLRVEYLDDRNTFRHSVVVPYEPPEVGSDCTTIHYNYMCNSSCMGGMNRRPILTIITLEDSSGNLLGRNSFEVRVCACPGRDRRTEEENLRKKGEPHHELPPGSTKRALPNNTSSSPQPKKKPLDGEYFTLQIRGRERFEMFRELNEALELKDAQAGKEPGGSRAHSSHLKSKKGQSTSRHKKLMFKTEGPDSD
Experiment: Primary qHTS for small molecule compounds that upregulate eGFP-tagged delta133p53alpha (in N-terminal) cells. (AID 2060322); also: nearly all actives have a fitted effect of over 75% in size;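 as to activation: cells pre-induced with doxycycline then dosed without doxycycline; series mostly up to about 56 µM; 0% = DMSO vehicle and 100% = reference activator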
Details: NCI-H358 eGFP-delta133p53alpha fluorescence, 24 h; activation: hits give high values
Summary of the method: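 NCI-H358 cells pre-induced 24 h with 10 ng/ml doxycycline for eGFP-delta133p53alpha, plated dox-free and exposed 24 h at 37C to titrated compounds. Fixed, Hoechst-stained; gated GFP peak intensity by laser scanning cytometry, normalized to DMSO (0%) and 57.5 uM 5-azacytidine (100%).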
Potency is read from the fitted curve at half-maximal effect.

Compound	activation	Potency
OCC(O)CN1CCN(c2ccccc2)CC1 (centres undefined)	-0.837% (inactive) and 0.955% (inactive)	
Fc1ccc2c(CCNCc3cccc(OCC(F)(F)C(F)F)c3)c[nH]c2c1	3.34% (inactive)	
O=S(=O)(NC1CCC(c2cc(F)ccc2F)(S(=O)(=O)c2ccc(Cl)cc2)CC1)C(F)(F)F (centres undefined)	-16.2% (inactive)	
CC(=O)Nc1cccc(Nc2ncnc(N3CCC(OCc4ccc(OC(F)(F)F)cc4)CC3)n2)c1C	-6.21% (inactive)	
CC(=O)O[C@]1(C(C)=O)CC[C@H]2[C@@H]3CCC4=CC(=O)CCC4=C3[C@@H](c3ccc(N(C)C)cc3)C[C@@]21C	-13.8% (inactive)	
O=C(NCCCN1CCOCC1)c1cnn2c(-c3ccccc3)cc(-c3ccccc3)nc12	-6.68% (inactive)	
COc1cccc(C(=O)NCCNc2nc3cc(C)cc(C)c3cc2C#N)c1	-1.91% (inactive)	
CC(C)(C)c1ccc(CNC(=S)NCc2ccc(NS(C)(=O)=O)c(F)c2)cc1	-6.68% (inactive)	
CC(=O)NC1=NN(C(C)=O)C(C)(c2ccccc2)S1 (centres undefined)		12 µM (active)
COc1ccc(C(=O)n2c(C)c(Cc3cccc(O[C@@H](C)C(=O)O)c3)c3cc(OC(F)(F)F)ccc32)cc1	-3.82% (inactive)	
O=C(NCC1CCN(Cc2cccc(Cl)c2)CC1)[C@@H]1CCCN(c2ncnc3c2nc2n3CCCC2)C1	0% (inactive)	
COc1cc(N2CCOCC2)ccc1NC(=O)c1csc(-c2cccnc2)n1	24.8% (inactive)	
CNS(=O)(=O)CC1CCC(N(C)c2ncnc3[nH]ccc23)CC1 (centres undefined)	-0.477% (inactive)	
Cc1noc(C)c1-c1cc(O)cc(C(O)c2ccccc2)c1 (centres undefined)	10.1% (inactive)	
CCOC(CN1CCN(CC(C)C(=O)c2ccccc2)CC1)c1ccccc1 (centres undefined)	-4.18% (inactive) and 4.3% (inactive)	
O=c1[nH]cnc2c1ncn2[C@@H]1O[C@H](CO)[C@@H](O)[C@H]1O	-11.7% (inactive) and 6.21% (inactive)	
CN(C)C(=O)NC1(c2ccccc2)CCN(CCC[C@]2(c3ccc(Cl)c(Cl)c3)CCCN(C(=O)c3ccccc3)C2)CC1	13.4% (inactive)	

Compound	activation	Potency
Cn1c2ccc(F)cc2c2c(C(=O)N3CCCC3)cn(-c3ccccc3)c(=O)c21	-5.25% (inactive)	
O=C(NCc1ccccn1)Nc1nnc(-c2ccco2)o1	11.9% (inactive)	
Cc1nc2cc(-c3cc(F)cc(C#N)c3)ccc2s1	-1.91% (inactive)	
Cc1nc(Nc2ccc(F)cc2)nc(N2CCc3ccccc3C2C)c1C (centres undefined)	11.9% (inactive)	
Cn1c(=O)cc(N2CCCC(N)C2)n(Cc2cc(F)ccc2C#N)c1=O (centres undefined)	-2.86% (inactive)	
c1ccc(Nc2nc3c(s2)CCCc2[nH]ncc2-3)nc1	8.59% (inactive)	
Cc1c(C(=O)Nc2ccc(N3CC(C)OC(C)C3)nc2)cccc1-c1ccc(OC(F)(F)F)cc1 (centres undefined)	20% (inactive)	
CC[C@@H](c1ccc(F)c(F)c1)n1c(C(=O)OC)c(-c2ccno2)[nH]c1=S	-6.68% (inactive)	
Cc1ccc(C2(C(=O)N3CCC(n4nc(-c5ccccc5)oc4=O)CC3)CC2)cc1	-1.91% (inactive)	
COC(=O)N1CCC(n2ncc3c(N4CCOCC4)nc(-c4ccc(NC(=O)NC5CC5)cc4)nc32)CC1	12.4% (inactive)	
CC(C)c1c(NC(=O)Nc2ccc(Cl)cc2)c(=O)n(-c2ccccc2)n1C	9.07% (inactive)	
CCCCc1ccc(C(=O)Nc2cc(-c3ccc(Cl)cc3)nn2-c2ccc(Cl)cc2)cc1	6.68% (inactive)	
CC(C)S(=O)(=O)Nc1ccc(F)c(C(=O)c2c[nH]c3ncc(-c4cccnc4)cc23)c1F	28.6% (inactive)	
COc1cccc(-c2ccc([C@@H](Oc3cc(-c4ccc(C[C@H](N)C(=O)O)cc4)nc(N)n3)C(F)(F)F)cc2)c1	-13.4% (inactive)	
CC[C@H]1OC(=O)C[C@@H](O)[C@H](C)[C@@H](O[C@@H]2O[C@H](C)[C@@H](O)[C@H](N(C)C)[C@H]2O)[C@@H](CCN2C[C@H](C)C[C@H](C)C2)C[C@@H](C)C(=O)/C=C/C(C)=C/[C@@H]1CO[C@@H]1O[C@H](C)[C@@H](O)[C@@H](OC)[C@H]1OC	-8.59% (inactive)	
CN1CCOC(c2ccccc2)c2ccccc2C1 (centres undefined)	0.837% (inactive) and 6.21% (inactive)	
OC1CCC(Nc2nc(-c3ccccc3)nc3[nH]ccc23)CC1 (centres undefined)	-8.11% (inactive)	
